Compounds with a hit are over-represented: about 3.1% of the library has one in this group of screens.
Neddylation inh: inhibitors of cullin neddylation, primary screen, biochemical, TR-FRET, uHTS, NAE and Ubc12; calls only at 25 µM; NEDD8-conjugating enzyme Ubc12 (Homo sapiens) + NEDD8-activating enzyme E1 regulatory …; actives 0.58% (n = 360,000); in the data active means inhibition above about 36%
Rin1-Abl PPI inh: inhibitors of Rin1-Abl protein binding, primary screen, biochemical, TR-FRET; inhibition, % at 7.35 µM; actives 0.4% (n = 360,000); Tyrosine-protein kinase ABL1 (Homo sapiens) + Ras and Rab interactor 1 (Homo sapiens), …; in the data active means inhibition above about 5%, passing the limit was not always enough
KLK7 zymogen act: proKLK7 zymogen activators, primary screen, biochemical, fluorescence intensity. Kallikrein-7 (Homo sapiens), P49862. purified proKLK7, EDANS-DABCYL substrate fluorescence; 100% is mature enzyme control, 0% vehicle. activation, % at 7 µM. actives 0.9% (n = 370,000);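 active means activation above the mean of all tested compounds plus 3 SD, computed per campaign excluding outliers beyond control limits, cut at about 13% in these data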
Target sequence (P49862 whole entry, looked up): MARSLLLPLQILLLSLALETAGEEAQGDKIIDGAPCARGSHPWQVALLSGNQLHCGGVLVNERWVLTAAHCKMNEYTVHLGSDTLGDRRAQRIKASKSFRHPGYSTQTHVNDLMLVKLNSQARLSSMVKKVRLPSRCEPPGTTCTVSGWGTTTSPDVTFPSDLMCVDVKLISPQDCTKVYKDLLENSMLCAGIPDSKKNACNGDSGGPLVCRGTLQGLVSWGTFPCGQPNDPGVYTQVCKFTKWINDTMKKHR
UHRF1 MBD2 ctr: UHRF1 methylated DNA binding inhibitors, primary screen, counter-screen for MBD2 inhibitor project, biochemical, TR-FRET, human UHRF1, single concentration; inhibition, % at 4.4 µM; actives 0.75% (n = 370,000); UHRF1 binding to methylated oligo; AID 687016, 2013; E3 ubiquitin-protein ligase UHRF1 (Homo sapiens), Q96T88; in the data active means inhibition above about 21%;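 further: UHRF1 SRA domain binding a hemimethylated CpG hairpin DNA probe; 0% = median of test compound wells and 100% = reference inhibitor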
LEDGF integ inh: blockers of LEDGF/p75-dependent integrase strand transfer – biochemical, TR-FRET, high throughput, primary screen | TR-FRET IN-LEDGF/p75 DNA integration, Eu/Cy5 | inhibition, % at 3.7 µM | actives 0.64% (n = 370,000);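 active means inhibition above the screen-wide mean plus 3 SD, cut at about 13% in these data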;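 further: signal is the Cy5 over europium emission ratio at 671 and 618 nm; 0% = plate median of compound wells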
MBD2 inh: inhibitors of MBD2 binding to methylated DNA, primary screen, biochemical, TR-FRET, DNA-binding domain, human | Methyl-CpG-binding domain protein 2 (Homo sapiens), Q9UBB5 | MBD2 binding to methylated oligonucleotide | inhibition, % at 4.4 µM | actives 0.31% (n = 370,000) | AID 686964, 2013; in the data active means inhibition above about 13%
UHRF1 DNA bind: UHRF1 methylated DNA binding inhibitors, counter-screen for MBD2 inhibitor project, biochemical, TR-FRET, human UHRF1; actives 25% (n = 1,000); UHRF1 binding to methylated oligonucleotide; shares compounds with MBD2 inh; inhibition, % at 4.4 µM; AID 720530, 2013; in the data active means inhibition above about 21%;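 further: UHRF1 SRA domain binding a labeled hemimethylated CpG hairpin DNA; 0% = vehicle only and 100% = reference inhibitor with vehicle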
MBD2 DBD conf: inhibitors of MBD2 binding to methylated DNA, confirmation, biochemical, TR-FRET, DNA-binding domain, human | shares compounds with MBD2 inh | inhibition, % at 4.4 µM | actives 26% (n = 1,000) | TR-FRET MBD2-DBD binding to methylated oligonucleotide
IN multimer act: HIV-1 IN multimer formation enhancers, counter-screen for LEDGF/p75 integration inhibitor project, biochemical, TR-FRET; activation, % at 7.7 µM; TR-FRET HIV-1 integrase multimerization; actives 17% (n = 2,000); AID 1053131, 2014; shares compounds with LEDGF integ inh; in the data active means activation above about 8.9%
TR-FRET interf: TR-FRET optical interference artefacts, confirmation, artefact control for LEDGF/p75-dependent integration inhibitor project, biochemical, HIV-1 IN multimerization | shares compounds with LEDGF integ inh | TR-FRET optical interference counterscreen | inhibition, % at 7.7 µM | 2,000 tested, under 10 active | AID 1053135, 2014;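 active means inhibition above the mean over all tested compounds plus 3 SD, which no compound reached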;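 further: 0% = integrase with antibodies and DMSO and 100% = antibodies without integrase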
IN-LEDGF confirm: inhibitors of HIV-1 IN-LEDGF/p75 DNA integration, confirmation, biochemical, TR-FRET; shares compounds with LEDGF integ inh; TR-FRET LEDGF/p75-dependent HIV-1 integration; inhibition, % at 3.7 µM; actives 36% (n = 2,000)
* marks the source's active call; other numbers are inactive results; i = inactive; . = not tested or not shown; + = active, no number. Unless noted, no stated cut-off is given here; in the data, active means inhibition above about 14%; inactive means the rest.

SMILES	Neddylation inh	Rin1-Abl PPI inh	KLK7 zymogen act	UHRF1 MBD2 ctr	LEDGF integ inh	MBD2 inh	UHRF1 DNA bind	MBD2 DBD conf	IN multimer act	TR-FRET interf	IN-LEDGF confirm
Cc1cc2nc3c(=O)[nH]c(=S)[nH]c3nc2cc1NC(=O)C(F)(F)F	i	11	1	28*	74*	33*	-11	-12	12*	-42	5
C[C@@H]1CCC2[C@](C)(CO)[C@@H](O)CC[C@]2(C)[C@@]12CCC(CO)(CCO)O2 (some centres not stated)	i	0	0	2	2	25*	9	2	.	.	.
CCCN1CCS(=O)(=O)N(Cc2cn(CC(=O)OCC)nn2)C(C(=O)OC)C1 (configuration not stated)	.	.	0	14	6	3	.	.	.	.	.
C=CCC1(O)C(=O)N2C(=C1C(=O)OCC)c1ccc3ccccc3c1CC2(C)C (configuration not stated)	i	0	0	5	-1	4	.	.	.	.	.
Cc1ccc(S(=O)(=O)Oc2ccccc2[N+](=O)[O-])cc1	i	-2	0	-1	35*	14*	2	2	-2	9	-5
COC(=O)c1ccccc1NC(=O)CSc1nc(O)cc(=O)n1C1CCCC1	i	1	0	24*	13	13*	5	2	.	.	.
CCOC(=O)/C(C#N)=C1\Nc2ccccc2N=C1N(CC(C)C)CC(C)C	i	-1	-1	-2	-2	-1	.	.	.	.	.
O=C(Cn1cnc2ccccc2c1=O)NC1CCS(=O)(=O)C1 (configuration not stated)	i	3	0	0	-3	2	.	.	.	.	.
Cc1c(Br)c(O)c(Br)c2sc(=O)oc12	i	1	0	33*	55*	16*	9	5	2	-8	14*
O=C(N/N=C/c1cccc(F)c1)c1cc(-c2ccco2)nc2ccccc12	+	-5	-54	30*	20*	24*	42*	36*	21*	-107	49*
O=C(Nc1cccc(S(=O)(=O)N2CCCCC2)c1)c1ccccc1NS(=O)(=O)c1ccc(F)cc1	.	-2	1	1	0	1	.	.	.	.	.
COc1cccc(-c2oc3c(c2-c2ccc(Br)nc2)C(O)CCC3)c1 (configuration not stated)	i	.	2	15	1	13*	22*	28*	.	.	.
O=c1oc2c(-c3ccc([N+](=O)[O-])cc3)cc(O)cc2s1	i	5	0	30*	25*	21*	10	7	1	-4	-4

Compound activity from PubChem.
